Measurements taken from PubChem BioAssay (NCATS).
Inconclusive results are not listed. A number with no mark means an inactive call. Activity calls are given as the source filed them. The call rests on the fitted dose curve; in most records, active means well fitted inhibition curve with a large enough effect; inconclusive means small, poorly fitted or top-dose-only effect; inactive means no such curve, though single readings can be large or run the other way.

target: Rap guanine nucleotide exchange factor 3 (Homo sapiens) (UniProt O95398); assay: Confirmatory qHTS for antagonist of cAMP-regulated guanine nucleotide exchange factor 3 (EPAC1) (AID 1645880); details: EPAC1 Rap1B-BODIPY-GDP exchange, fluorescence; activity, negative = inhibition: at 115 µM (top of the series); further: nearly all actives have a fitted effect of over 55% in size;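 on activity, negative = inhibition: plate controls were DMSO only for no effect and full effect of the ATA control for full effect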
Procedure, shortened: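 Released BODIPY-GDP fluoresces less than Rap1-bound BODIPY-GDP; the signal is followed at 480/540 nm at 5-min intervals over 30 min, after 5 min at room temperature. Reactions contain 100 nM EPAC1, 250 nM RAP1B-BODIPY-GDP and 50 uM GDP; results are normalized to ATA and DMSO.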
Potency means the concentration at half of the fitted maximal effect.

Sequence of Rap guanine nucleotide exchange factor 3 (Homo sapiens) (O95398 whole entry, looked up): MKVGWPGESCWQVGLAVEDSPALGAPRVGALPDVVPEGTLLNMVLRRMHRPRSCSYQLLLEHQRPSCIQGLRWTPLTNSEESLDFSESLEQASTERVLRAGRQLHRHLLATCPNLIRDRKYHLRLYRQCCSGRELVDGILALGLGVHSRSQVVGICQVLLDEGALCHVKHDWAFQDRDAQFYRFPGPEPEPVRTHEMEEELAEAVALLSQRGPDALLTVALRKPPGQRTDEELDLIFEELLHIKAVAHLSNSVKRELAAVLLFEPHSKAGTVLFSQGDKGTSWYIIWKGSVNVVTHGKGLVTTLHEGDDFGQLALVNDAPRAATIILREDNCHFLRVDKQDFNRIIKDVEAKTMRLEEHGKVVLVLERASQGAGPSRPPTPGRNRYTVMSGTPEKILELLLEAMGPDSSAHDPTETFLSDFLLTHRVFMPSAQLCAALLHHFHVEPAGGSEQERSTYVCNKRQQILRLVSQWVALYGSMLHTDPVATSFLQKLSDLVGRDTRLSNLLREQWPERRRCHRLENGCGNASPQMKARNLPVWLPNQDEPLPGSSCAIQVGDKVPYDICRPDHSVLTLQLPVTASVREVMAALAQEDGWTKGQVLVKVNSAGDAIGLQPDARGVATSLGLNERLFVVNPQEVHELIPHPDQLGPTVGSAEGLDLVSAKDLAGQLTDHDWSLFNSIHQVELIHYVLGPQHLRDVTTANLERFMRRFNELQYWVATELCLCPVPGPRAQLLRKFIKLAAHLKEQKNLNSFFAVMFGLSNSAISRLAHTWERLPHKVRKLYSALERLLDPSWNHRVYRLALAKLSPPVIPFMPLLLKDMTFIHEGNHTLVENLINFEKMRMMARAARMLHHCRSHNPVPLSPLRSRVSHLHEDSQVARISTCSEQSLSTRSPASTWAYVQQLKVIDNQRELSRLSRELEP

Compound	activity, negative = inhibition [%]	Potency
CNc1nc(C)cc(C)c1S(=O)(=O)c1ccc(C)cc1	-26.1	–
CCN(CC(=O)Nc1ccccc1C(=O)NC1CC1)Cc1cccs1	-17.9	–
COc1cc(C(c2c(C(=O)O)[nH]c3ccccc23)c2c(C(=O)O)[nH]c3ccccc23)ccc1OCc1ccccc1	–	15.1 µM (active)
COCCn1c(SCc2ccccc2F)nc2ccccc2c1=O	-20	–
C=CCn1c(SC(F)F)nc2scc(-c3ccco3)c2c1=O	-20.3	–
CNC(=O)CSc1nc2ccccc2c(=O)n1-c1cc(OC)ccc1OC	-15.4	–
Cc1ccccc1-c1cc2nc(NCCN3CCNC3=O)n(C)c(=O)c2s1	-27.9	–
Cc1ccc(-c2ccccc2C2=CC(=O)CC(C)(C)C2=O)cc1	-19.6	–
CCCCOc1ccc(/C=C/C(=O)OCC(=O)NC(=O)NCC(C)C)cc1OCC	-14.8	–
CCOC(=O)c1c(NC(=O)/C=C/C(=O)O)sc(C)c1-c1ccc(C(C)(C)C)cc1	–	42.6 µM (active)
O=C(CN1C(=O)NC2(CCCC2)C1=O)Nc1nc2c(F)cc(F)cc2s1	-29.6	–
CCOC(=O)C1=C(C)N=c2s/c(=C\c3ccc(OCC(=O)O)cc3)c(=O)n2C1c1ccc(OC(C)C)cc1 (configuration not stated)	–	75.7 µM (active)
CCN(CC(=O)Nc1c(F)cccc1F)C(=O)/C=C/c1ccc2ccccc2n1	–	8.49 µM (active)
CC(=O)c1c(-c2ccccc2)c2cc(Cl)ccc2n(C)c1=O	-12.8	–
COc1ccccc1Oc1ncnc2c1oc1ccccc12	-13.8	–
CCC(C(=O)OC(C)C)c1ccc2ccccc2c1 (configuration not stated)	-14.6	–
COc1ccc2nc(N3C(=O)C(O)=C(C(=O)c4ccco4)C3c3ccc(C)o3)sc2c1 (configuration not stated)	–	26.9 µM (active)
